Results on 39 molecules are retold here after PubChem BioAssay.

SMILES strings stand for the structures. Calls of active or inactive are those of the source. Cut-off read from the data, not from the text of the source: active = fold change permeability below about 0.7 or above about 1.3; inactive = in between.

The assay can be described thus: compounds altering in vitro BBB leakiness – cell-based, FITC-avidin fluorescence, HTS, primary screen (AID 1963498). Note: test concentration not given here. The following applies: brain endothelial barrier, actives lie on both sides.
Consider `CCN(c1nc(N)c(C(=O)N=C(N)N)nc1Cl)C(C)C`, for which the fold change permeability is 1.4 (active).
Under `O=c1[nH]cc(F)c(=O)[nH]1` stands 0.8 (inactive); under `C[C@H](NC(=O)CNC(=O)c1cccc(Cl)c1)c1ccccc1`, 1.1 (inactive).
Under `N=c1c[n+](N2CCOCC2)[n-]o1` stands 0.8 (inactive); under `COc1ccc(Cc2nn3c([C@@H](CCCc4ccccc4)[C@@H](C)O)nc(C)c3c(=O)[nH]2)cc1OC`, 1.1 (inactive); under `Cn1cc(C(=O)OCC2CCN(CCNS(C)(=O)=O)CC2)c2ccccc21`, 1 (inactive).
Take `CCCCS(=N)(=O)CC[C@H](N)C(=O)O` (some centres undefined): the fold change permeability is 0.9 (inactive).
As for `CC(C)(C)NCC(O)COc1cccc2[nH]c(=O)[nH]c12` (centres undefined), the fold change permeability is 1 (inactive).
With `Cn1c(=O)c2[nH]c(-c3ccc(S(=O)(=O)O)cc3)nc2n(C)c1=O`, the fold change permeability was 1 (inactive).
In the case of `COc1ccc2c(c1OC)C(=O)O[C@@H]2[C@H]1c2c(cc3c(c2OC)OCO3)CCN1C` it was 1 (inactive).
Consider `COc1ccc2c(c1)CC[C@@H]1[C@@H]2CC[C@]2(C)[C@@H](NCCCCCCN3C(=O)CCC3=O)CC[C@@H]12`, for which the fold change permeability was 2.2 (active).
Take `CC(=O)c1ccc2c(c1)N(CCCN(C)C)c1ccccc1S2`: the fold change permeability is 1.6 (active).
Under `CC(C)=CCC/C(C)=C/COc1ccc2ccc(=O)oc2c1` stands 2 (active).
Under `CCC(=O)NS(=O)(=O)c1ccc(-c2c(-c3ccccc3)noc2C)cc1` stands 0.9 (inactive); under `NC(N)=NC(=O)c1nc(Cl)c(N2CCCCCC2)nc1N`, 1.1 (inactive); under `CCN(CC)CCOC(=O)c1ccc(N)cc1`, 0.8 (inactive).
Under `Cc1cc(N)c2ccccc2[n+]1CCCCCCCCCC[n+]1c(C)cc(N)c2ccccc21` stands 1.6 (active); under `C=C(Cc1ccccc1Cl)C(=O)OCC`, 1 (inactive); under `OC[C@H]1O[C@@H](n2cnc3c(NC4CCCCC4)ncnc32)[C@H](O)[C@@H]1O`, 1.2 (inactive).
As to `CC(C)(C)c1ccc(CN2CCN(C(c3ccccc3)c3ccc(Cl)cc3)CC2)cc1` (centres undefined), the fold change permeability was 1.6 (active).
With `O=C1c2c(O)ccc(O)c2C(=O)c2c(NCCNCCO)ccc(NCCNCCO)c21`, the fold change permeability is 0.8 (inactive).
Under `CC(C(=O)O)c1ccc(CC2CCCC2=O)cc1` (centres undefined) stands 1.5 (active).
Under `OC[C@H]1O[C@@H](n2cnc3c(N[C@H]4CCC[C@@H]4O)ncnc32)[C@H](O)[C@@H]1O` stands 1 (inactive).
As to `C[n+]1cc2c3c(ccc2c2ccc4cc5c(cc4c21)OCO5)OCO3`, the fold change permeability is 2.1 (active).
On to `CC1CCN(CC[C@H]2CCCN2S(=O)(=O)c2cccc(O)c2)CC1`, for which the fold change permeability was 0.7 (active).
In the case of `Nc1ncnc2c1ncn2[C@@H]1O[C@H](COP(=O)(O)OP(=O)(O)OP(=O)(O)OP(=O)(O)OC[C@@H]2O[C@H](n3cnc4c(N)ncnc43)C(O)[C@@H]2O)[C@H](O)C1O` (some centres undefined), the fold change permeability is 1 (inactive).
In the case of `CC(=O)CCCCn1c(=O)c2c(ncn2C)n(C)c1=O` it was 1 (inactive); in that of `Nc1ncnc2c1nc(Sc1ccc(Cl)cc1)n2C1OC2COP(=O)(O)O[C@@H]2[C@@H]1O` (some centres undefined), 0.9 (inactive).
For the molecule `N=C(N)c1ccccc1`, the fold change permeability was 0.9 (inactive).
In the case of `COc1cc(O)cc(CCc2ccc(OC)c(O)c2)c1` it was 1.9 (active).
`CC1=C(C(=O)O)N2C(=O)[C@@H](NC(=O)[C@H](N)C3=CCC=CC3)[C@H]2SC1`: the fold change permeability is 0.9 (inactive).
For `Clc1ccc(Cn2c(CN3CCCC3)nc3ccccc32)cc1`, the fold change permeability was 1.2 (inactive).
On to `N=C(N)c1ccc(OCCCCCOc2ccc(C(=N)N)cc2)cc1`, for which the fold change permeability is 1.1 (inactive).
Turning to `Nc1ncnc2c1ncn2C1CCCO1` (centres undefined), the fold change permeability was 1 (inactive).
For the molecule `NS(=O)(=O)c1cccc2c1c([N+](=O)[O-])cc1nc(O)c(O)nc12`, the fold change permeability was 0.9 (inactive).
With `CC1CCc2nc(N)c(C#N)c(-c3cccnc3)c2C1` (centres undefined), the fold change permeability was 1 (inactive).
In the case of `COc1cccc2c(NCc3ccccc3)nc(-n3c(N)nc4ccccc43)nc12` it was 0.9 (inactive); in that of `CCCCCCCCCCCCCCCCCCOC[C@H](COP(=O)([O-])OCC[N+](C)(C)C)OC`, 1.5 (active).
With `NC(=Nc1ccccc1)NC(=O)c1nc(Cl)c(N)nc1N`, the fold change permeability was 1.2 (inactive).
